The whole screen tested about 5,500 compounds, of which about 2,000 (36%) were called active. Not shown: some 18% with an inconclusive outcome. No stated cut-off is given here; in the data, active means normalized growth mostly below about 0.91 (no sharp cut-off); inconclusive means no clear call, values can overlap the other calls; inactive means mostly above about 0.92. The list shows a part of the results.
Test: chemical genetic growth profiling, strain panel (AID 1159580);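 further: tested at 20 µM; growth read once vehicle control cultures reached saturation at 30 °C; 1 = growth at the plate median or of vehicle wells; lower values mean less growth of the strain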
Conditions: S. cerevisiae deletion strains, growth OD

Measured: normalized growth

CCn1cc([N+](=O)[O-])nc1C
inactive: locus YAL013W, strain DEP1, active compounds read low 1 | locus YBR229C, strain ROT2, active compounds read low 1.02 | locus YDL101C, strain DUN1, active compounds read low 1.03 | locus YDR150W, strain NUM1, active compounds read low 1.03 | locus YEL061C, strain CIN8, active compounds read low 0.981 | locus YGR078C, strain PAC10, active compounds read low 1.02 | locus YHR030C, strain SLT2, active compounds read low 1.05 | locus YHR087W, strain rtc3, active compounds read low 0.975 | locus YJR043C, strain POL32, active compounds read low 1.06 | locus YJR075W, strain HOC1, active compounds read low 1 | locus YKL190W, strain CNB1, active compounds read low 1 | locus YLR039C, strain RIC1, active compounds read low 0.987 | locus YLR058C, strain SHM2 (second series), active compounds read low 0.998 | locus YLR085C, strain ARP6, active compounds read low 0.982 | locus YLR262C, strain YPT6, active compounds read low 0.979 | locus YML094W, strain GIM5, active compounds read low 0.968 | locus YMR219W, strain ESC1, active compounds read low 0.983 | locus YMR263W, strain SAP30, active compounds read low 1.01 | locus YNL128W, strain TEP1, active compounds read low 1.02 | locus YNL153C, strain GIM3, active compounds read low 1.02 | locus YNL298W, strain CLA4 (second series), active compounds read low 1 | locus YNL322C, strain KRE1, active compounds read low 0.997 | locus YNR030W, strain Alg12, active compounds read low 0.976 | locus YPL055C, strain LGE1, active compounds read low 1.01 | locus YPL241C, strain CIN2, active compounds read low 1.02 | locus YPR135W, strain CTF4, active compounds read low 1.05

— PubChem BioAssay AID1159580 (chemical genetic matrix, 2015)
